The values below come from PubChem BioAssay (NCI).

Test systems include T-47D breast; BT-549 breast; MDA-MB-435 melanoma; SW-620 colon; MCF7 breast; HCT-116 colon; HCC-2998 colon; KM12 colon.
What all share (experiment): NCI-60 one-dose screen, 48 h (100 = growth as untreated, 0 = no growth, -100 = all killed)
Holding throughout (details): 10 µM unless noted

Molecules are shown by their SMILES. Compounds without any hit were thinned out: in the full panel of roughly 83,000, 20% have a hit.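 Step 1: grow cells in 96-well plates. Step 2: add test compound at a single concentration. Step 3: incubate 48 h. Step 4: record percent growth.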 A number with no mark means an inactive call. Activity calls are given as the source filed them. How the source made its calls: active means growth percent below 10; inactive means the rest.

As for `CCCCCCCCCCCCCCCCCC1=NC(C)(C)CN1C(C)(C)CO`, the growth was -19.5% (active) in the experiment with T-47D breast; 64.7% in the experiment with BT-549 breast; -68.7% (active) in the experiment with MDA-MB-435 melanoma; -100% (active) in the experiment with SW-620 colon; -81% (active) in the experiment with MCF7 breast; -100% (active) in the experiment with HCT-116 colon. Further, the growth in the experiment on HCC-2998 colon and in the experiment with KM12 colon was -100% (active) each time.

As to `COc1ccc2c(c1)CCCC21C(=O)Nc2c(Cl)cccc21` (stereo not drawn), the growth is 87.6% in the experiment on T-47D breast; 91% in the experiment with BT-549 breast; -11.8% (active) with MDA-MB-435 melanoma; 42.8% in the experiment with SW-620 colon; 81.8% in the experiment on MCF7 breast; 49.5% with HCT-116 colon. Moreover, the growth was 88.3% with HCC-2998 colon and 61.3% in the experiment on KM12 colon.

For `COc1ccc2nc(C)cc(Nc3ccccc3O)c2c1`, the growth was 44% in the experiment with T-47D breast; 35% in the experiment with BT-549 breast; 64.4% with MDA-MB-435 melanoma; 82% with SW-620 colon; 67.7% in the experiment on MCF7 breast; 29.9% in the experiment with HCT-116 colon. Besides, the growth with HCC-2998 colon is 112%; with KM12 colon it was 86.9%.

Consider `Cc1cc(C)c2c(NC(=O)Nc3ccc(Cl)c(Cl)c3)n[nH]c2n1`, for which the growth in the experiment on T-47D breast was 93.3%; in the experiment with BT-549 breast, 104%; in the experiment on MDA-MB-435 melanoma it was 92.8%; with SW-620 colon, 112%; in the experiment on MCF7 breast, 82.6%; in the experiment on HCT-116 colon it was 108%. In addition, the growth is 115% in the experiment with HCC-2998 colon and 104% with KM12 colon.

For the compound `COc1ccc(/C(=C\c2ccc3c(c2)OCO3)C(=O)Nc2nc3ccc(F)cc3s2)cc1OC`, the growth in the experiment on T-47D breast is 101%; with BT-549 breast, 97.1%; with MDA-MB-435 melanoma, 99.8%; with SW-620 colon, 104%; with MCF7 breast, 94.9%; in the experiment with HCT-116 colon, 97.7%. Further, the growth in the experiment on HCC-2998 colon was 109%; with KM12 colon, 96.3%.

As for `CC(C)NCCCCCNc1cc(O)cc2cccnc12`, the growth was 31.3% in the experiment on T-47D breast; 104% in the experiment with BT-549 breast; 101% with MDA-MB-435 melanoma; 83.1% in the experiment with SW-620 colon; 43.3% in the experiment with MCF7 breast; 65.5% in the experiment on HCT-116 colon. The growth with HCC-2998 colon is 54.6%; in the experiment with KM12 colon, 100%.

Turning to `O=c1cc(-c2ccc3c(c2)OCCO3)oc2cc(Cl)ccc12`, the growth is 1.86% (active) with T-47D breast; 81.4% in the experiment on BT-549 breast; 7.43% (active) in the experiment on MDA-MB-435 melanoma; 28.6% with SW-620 colon; 77.8% in the experiment with MCF7 breast; -1.49% (active) with HCT-116 colon. Moreover, the growth in the experiment on HCC-2998 colon was 66.2%; with KM12 colon, 21.3%.

Take `O=C(Cc1ccc(Nc2ccnc(C(F)(F)F)c2)cc1)N/N=C/c1ccccc1O`: the growth in the experiment with T-47D breast was 18.4%; in the experiment with BT-549 breast, 50.2%; with MDA-MB-435 melanoma it was 34.7%; in the experiment with SW-620 colon, 38.3%; in the experiment on MCF7 breast, 12.9%; in the experiment with HCT-116 colon it was 16.1%. Also, the values for the growth with HCC-2998 colon and in the experiment with KM12 colon were 40.5% and 30.7%, respectively.

On to `C=CC[C@]1(O)CC[C@H]2[C@@H]3CCc4cc(O)ccc4[C@H]3CC[C@@]21C`, for which the growth in the experiment with T-47D breast is 82.5%; in the experiment on BT-549 breast, 93.6%; with MDA-MB-435 melanoma it was 38.9%; in the experiment on SW-620 colon, 92%; in the experiment on MCF7 breast, 116%; in the experiment with HCT-116 colon, 93%. For the same compound, the growth was 99.8% in the experiment on HCC-2998 colon and 76.8% with KM12 colon.

Regarding `COc1cc2nccc(Oc3ccc(NC(=O)C4(C(=O)Nc5ccc(F)cc5)CC4)cc3)c2cc1Oc1ccc(N)cn1`, the growth in the experiment on T-47D breast was 5.99% (active); with BT-549 breast it was 61.9%; in the experiment with MDA-MB-435 melanoma, 3.34% (active); with SW-620 colon, 36.8%; in the experiment with MCF7 breast, 9.52% (active); in the experiment on HCT-116 colon, 40.7%. Further, the growth is 72% with HCC-2998 colon and 3.7% (active) in the experiment with KM12 colon.

Take `CCCCN(CCCC)CCCN=c1nc2c(c(N)n1-c1ccccc1)c(=S)n(-c1ccccc1)c(=S)n2-c1ccccc1`: the growth with T-47D breast is -62.1% (active); in the experiment with BT-549 breast, -90.6% (active); in the experiment with MDA-MB-435 melanoma, -100% (active); in the experiment with SW-620 colon, -100% (active); in the experiment on MCF7 breast, -88.1% (active); in the experiment with HCT-116 colon it was -25% (active). In addition, the growth in the experiment with HCC-2998 colon is -91.5% (active); with KM12 colon it was -100% (active).

Consider `c1ccc2c(c1)cnc1ccccc12`, for which the growth in the experiment on T-47D breast is 96.8%; in the experiment with BT-549 breast, 106%; in the experiment with MDA-MB-435 melanoma it was 102%; with SW-620 colon, 98.5%; with MCF7 breast, 94.3%; with HCT-116 colon it was 100%. Also, the growth is 101% in the experiment on HCC-2998 colon and 102% in the experiment with KM12 colon.

With `C[C@]12CCc3nc(Nc4ccc(O)cc4)sc3C1=CC[C@@H]1[C@@H]2CC[C@]2(C)/C(=N/NC(N)=S)CC[C@@H]12`, the growth in the experiment with T-47D breast was -31.6% (active); with BT-549 breast, 9.89% (active); in the experiment with MDA-MB-435 melanoma, -68.5% (active); in the experiment with SW-620 colon, -62% (active); in the experiment on MCF7 breast, -35% (active); with HCT-116 colon, -81% (active). Also, the figures for the growth in the experiment with HCC-2998 colon and with KM12 colon were -18.2% (active) and -64.9% (active), respectively.

In the case of `COc1cc2c(cc1C)NC(=O)/C2=C\c1c[nH]c2ccccc12`, the growth is 65.8% in the experiment on T-47D breast; 94.6% in the experiment with BT-549 breast; 68.8% in the experiment on MDA-MB-435 melanoma; 101% with SW-620 colon; 59.2% in the experiment with MCF7 breast; 78.5% in the experiment on HCT-116 colon. The growth in the experiment on HCC-2998 colon is 109%; with KM12 colon it was 24.3%.

Turning to `CCOC(CN1CCN(CC(C)C(=O)c2ccccc2)CC1)c1ccccc1` (stereo not drawn), the growth in the experiment on T-47D breast was 92.8%; with BT-549 breast, 115%; in the experiment with MDA-MB-435 melanoma, 102%; with SW-620 colon it was 106%; in the experiment with MCF7 breast it was 80.6%; in the experiment with HCT-116 colon, 109%. In addition, the growth in the experiment on HCC-2998 colon was 115%; in the experiment with KM12 colon it was 104%.

With `O=C(/C=C/c1ccccc1)C(Br)C(Br)c1ccccc1` (stereo not drawn), the growth in the experiment with T-47D breast was -36.6% (active); in the experiment on BT-549 breast, -60.8% (active); in the experiment with MDA-MB-435 melanoma it was -68.7% (active); in the experiment on SW-620 colon, -53.1% (active); in the experiment on MCF7 breast, -48.3% (active); in the experiment with HCT-116 colon, -94.2% (active). Moreover, the growth is 51.8% in the experiment with HCC-2998 colon and 8.19% (active) in the experiment on KM12 colon.
